Data on 31 molecules can be found in PubChem BioAssay (NCATS).

“And” between values parts separate entries of the source, which are not always exact repeats. Equal entries are not always repeated. Inconclusive results are not listed. Some compounds were tested as several samples or in several runs, with calls that do not always agree. The source made the active and inactive calls. Unless noted, calls follow the shape of the dose curve; as a rule, active = well fitted curve in the direction sought with a large enough effect; inconclusive = small, poorly fitted or top-dose-only effect, or another doubt; inactive = no such curve, though single readings can be large; an effect the other way counts as inactive or inconclusive.

Assay [1] in a line: qHTS for Activators of Parkin Expression: LOPAC Validation Assay (NLuc Reporter) (AID 720572;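 also: 0% = DMSO and 100% = positive control compound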). The method in brief:
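Neuronal cells with a Parkin promoter-driven FLuc/NLuc coincidence reporter were treated 24 h at 37 C in 7-point dose response (LOPAC). NLuc luminescence read after FLuc; signals normalized to DMSO and positive control (100%).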
On the technique in general: Quantitative high-throughput screening tests each substance at several concentrations.

The target of assay [2] is T1, Hexokinase-4 (Homo sapiens) + Glucokinase regulatory protein (Homo sapiens) (UniProt P35557+Q14397). Kind of assay: qHTS assay for inhibitors of recombinant human GCK-GKRP interaction: Diaphorase-coupled assay (AID 743205). The method in brief:
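Signal derives from resorufin generated by diaphorase, linked to GCK turnover of glucose (5 mM) and ATP (0.4 mM). Enzyme complex was added after a 20-minute compound preincubation and monitored for 30 minutes.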

Assay [3] concerns the target T1, Hexokinase-4 (Homo sapiens) + Glucokinase regulatory protein (Homo sapiens). Nature of the assay: qHTS assay for inhibitors of recombinant human GCK-GKRP interaction: ADP-Glo assay (AID 743206).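 Also: plate controls were DMSO plus enzyme for no effect and no enzyme for full effect.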 The method in brief: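 GST-GCK and FLAG-GKRP (15 nM each in the dispensed mix, with 2 uM S6P) react with 0.4 mM ATP and 5 mM glucose (final) in Hepes pH 7.6 for 60 min at room temperature. ADP is measured by ADP-Glo luminescence.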

For assay [4] the target is unchanged. Nature of the assay: qHTS assay for inhibitors of recombinant human GCK-GKRP interaction: HTRF assay (AID 743207).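 Also: 0% = DMSO with GCK present and -100% = DMSO wells lacking GCK.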 The method in brief:
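Titration screening format: recombinant GST-GCK and FLAG-GKRP at 5 nM, S6P at 2 uM, labelled anti-tag antibodies, 60 min at RT, dual-wavelength HTRF readout.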

Assay [5] is described as follows: qHTS Assay for Identifying Gametocytocidal Compounds (AID 743244). Also: potency is read from the fitted curve at half-maximal effect.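 As to max response: % is scaled to controls: 0 for no effect and ±100 for the full control effect; actives lower the fluorescent signal which means gametocytes are killed.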 Particulars: P. falciparum 3D7 stage III-V gametocytes, alamarBlue, 72 h; max response: stronger effect = lower value. The method in brief:
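Late gametocytes (III–V), P. falciparum 3D7; 72 h drug, then 24 h alamarBlue; resazurin reduction read by fluorescence.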

Assay [6] in a line: qHTS assay for small molecule agonists of the antioxidant response element (ARE) signaling pathway measured by Nrf2-dependant transcriptional activity (AID 720636; active = well fitted curve in the direction sought with a large enough effect in the repeat runs; an effect the other way counts as inactive or inconclusive; also: potency is read from the fitted curve at half-maximal effect). The method in brief: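 First, ARE-luc HepG2 cells attached for 6 hr at 37 C in 1% dialyzed FBS medium. Next, compound or DMSO was added and incubated 16 hr. Finally, ONE-Glo reagent was added and luminescence measured after 30 min.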

Assay [7] can be described thus: qHTS assay for small molecule antagonists of the retinoid-related orphan receptor gamma (ROR-gamma) signaling pathway - cell viability counter screen (AID 720652; active = well fitted curve in the direction sought with a large enough effect in the repeat runs; an effect the other way counts as inactive or inconclusive;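 also: compound exposure lasted 16 hr before ATP read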; also: potency is read from the fitted curve at half-maximal effect). The method in brief:
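Cytotoxicity is quantified via intracellular ATP (CellTiter-Glo luminescence) in doxycycline-induced CHO ROR response element-luciferase reporter cells treated with compound for 16 hr at 37 C, 5% CO2.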

Assay [8] in a line: qHTS assay for cell viability of HEK293 cells (AID 743288). Also: nearly all actives have a fitted effect of over 50% in size. Also: potency is read from the fitted curve at half-maximal effect. As to max response: % is scaled to controls: 0 for no effect and ±100 for the full control effect. As to conditions: ATP luminescence (CellTiter-Glo), 18 h; max response: stronger effect = lower value. The method in brief: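 Luminescent ATP quantitation served as the viability read-out. Cells (parental HEK293, 2,000/well) received compounds after at least 5 h at 37 C and were exposed for 18 h before a 30 min room-temperature reagent step.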

The nature of assay [9]: qHTS assay for cell viability of the p53RE-bla HCT-116 cell line (AID 743292). Also: nearly all actives have a fitted effect of over 55% in size. Also: potency is read from the fitted curve at half-maximal effect. The method in brief:
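Quantitative high-throughput format: compounds in DMSO were pinned onto p53RE-bla HCT-116 cells (4,000/well) and incubated 16 h at 37 C. Total intracellular ATP, read by CellTiter-Glo luminescence, reflects viable cell number.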

Assay [10] can be described thus: qHTS profiling for inhibitors of Plasmodium falciparum (3D7) proliferation (AID 743322; call rule not given here;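 also: infected erythrocytes exposed to compound for 72 h before lysis; 100% = DMSO vehicle wells and 0% = 0.29 µM artemisinin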). Particulars: P. falciparum 3D7 proliferation; at 28.7 µM (top of the series). The method in brief:
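Erythrocytes infected with P. falciparum (0.3% parasitemia, 2.5% hematocrit) incubated with compounds 72 h at 37 C, 5% CO2. Lysis with saponin/Triton buffer containing SYBR Green I, overnight at room temperature in the dark; DNA fluorescence (485/535 nm) normalised to 0.29 uM artemisinin and DMSO.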

T1 sequence (P35557 whole entry, looked up): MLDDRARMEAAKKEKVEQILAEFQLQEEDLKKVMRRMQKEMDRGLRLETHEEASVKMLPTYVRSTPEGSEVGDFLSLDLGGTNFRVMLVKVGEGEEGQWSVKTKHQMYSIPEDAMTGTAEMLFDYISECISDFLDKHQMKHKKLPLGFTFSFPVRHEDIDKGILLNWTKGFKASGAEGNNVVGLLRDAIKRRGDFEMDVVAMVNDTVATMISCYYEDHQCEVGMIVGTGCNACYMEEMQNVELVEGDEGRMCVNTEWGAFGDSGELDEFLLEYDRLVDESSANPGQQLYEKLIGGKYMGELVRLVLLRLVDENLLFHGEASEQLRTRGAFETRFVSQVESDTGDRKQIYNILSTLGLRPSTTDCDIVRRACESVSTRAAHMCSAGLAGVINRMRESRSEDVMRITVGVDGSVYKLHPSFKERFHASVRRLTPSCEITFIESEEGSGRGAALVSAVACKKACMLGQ
T1 sequence (Q14397 whole entry, looked up): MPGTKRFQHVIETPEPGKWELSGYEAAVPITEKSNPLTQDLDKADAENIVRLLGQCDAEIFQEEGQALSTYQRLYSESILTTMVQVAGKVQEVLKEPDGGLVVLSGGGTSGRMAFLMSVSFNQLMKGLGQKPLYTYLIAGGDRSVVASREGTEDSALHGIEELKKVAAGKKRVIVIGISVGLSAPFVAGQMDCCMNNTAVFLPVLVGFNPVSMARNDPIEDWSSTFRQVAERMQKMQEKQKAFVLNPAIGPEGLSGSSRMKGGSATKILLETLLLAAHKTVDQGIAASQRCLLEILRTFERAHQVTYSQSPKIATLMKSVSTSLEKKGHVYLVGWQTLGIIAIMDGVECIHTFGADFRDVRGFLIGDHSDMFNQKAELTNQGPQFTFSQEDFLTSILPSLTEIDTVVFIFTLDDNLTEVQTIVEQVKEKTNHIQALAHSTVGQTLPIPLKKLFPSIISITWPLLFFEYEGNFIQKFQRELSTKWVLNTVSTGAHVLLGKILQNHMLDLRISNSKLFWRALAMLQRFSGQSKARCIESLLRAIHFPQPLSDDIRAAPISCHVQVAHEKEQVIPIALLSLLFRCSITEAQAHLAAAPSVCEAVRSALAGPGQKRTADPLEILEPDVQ

In the case of `COc1ccccc1N1CCNCC1`, the molecule was called inactive in [1], in assay [2], in assay [3] and in assay [4]. Besides, the max response in assay [5] was 13.1% (inactive) and 8.67% (inactive).

Consider `CCC1(C2=NCCN2)Cc2ccccc2O1` (configuration not stated), for which the molecule was classed as inactive in assay [1], in [2], in [3] and in assay [4]. Moreover, the max response in assay [5] was -5.65% (inactive) and 15.9% (inactive).

In the case of `O=c1[nH]c2ccccc2n1CCCN1CCC(n2c(=O)[nH]c3cc(Cl)ccc32)CC1`, the molecule was called inactive in assay [1], in assay [2], in [3] and in assay [4]. The max response in [5] is -7.84% (inactive) and 21.7% (inactive).

`Oc1cccc2cccnc12`: the Potency in [6] is 42.2 µM (active); in assay [5], 11.2 µM (active) and 25.1 µM (active). Moreover, the Potency entry in [7] and in [9] was “inactive” in each case. Besides, the max response in [8] was -19.7% (inactive).

Take `CCCN1CCC[C@@H]2Cc3nc(N)ncc3C[C@H]21`: the outcome in assay [1], in [2], in assay [3] and in assay [4] was inactive. In assay [5], the max response is 3.72% (inactive) and 1.86% (inactive).

As to `NN=C(N)N`, the call in assay [1], in [2], in assay [3] and in assay [4] was inactive. In addition, the max response in [5] was 9.75% (inactive) and 23.5% (inactive).

With `CN1C[C@H](CNC(=O)OCc2ccccc2)C[C@@H]2c3cccc4c3c(cn4C)C[C@H]21`, the outcome in assay [1], in assay [2], in assay [3] and in [4] was inactive. In addition, the max response in [5] was -4.3% (inactive).

Take `Oc1ccc(Cl)cc1Cc1ccccc1`: the Potency result in assay [6], in assay [7] and in assay [9] was “inactive” throughout. The max response was -3.88% (inactive) and -14.6% (inactive) in [5]; -10.2% (inactive) and -5.38% (inactive) in assay [8].

On to `Cc1cccc(C)c1NC(=O)CN1CCCC1=O`, for which the call in assay [1], in assay [2], in assay [3] and in assay [4] was inactive. The max response in assay [5] was 12.6% (inactive).

Take `Oc1ccccc1-c1ccccc1`: the Potency result in assay [6] and in assay [7] was “inactive” in each case. Moreover, the Potency was 891 µM (active) in assay [8]; “inactive and 708 µM (active)” in assay [9]. Further, the max response in assay [8] is -4.38% (inactive) and -13.9% (inactive) and 2.52% (inactive).

As to `Cc1ncc(CNC(=O)N(CCCl)N=O)c(N)n1`, the result in [1], in assay [2], in assay [3] and in assay [4] was inactive. Besides, in assay [5], the max response is -1.52% (inactive) and 11.3% (inactive).

In the case of `Cc1ccc(S(=O)(=O)N[C@@H](CCCCN)C(=O)CCl)cc1`, the outcome in assay [1], in assay [2], in assay [3] and in assay [4] was inactive.

Take `O=C1NCN(c2ccccc2)C12CCN(CC1COc3ccccc3O1)CC2` (configuration not stated): the molecule was called inactive in assay [1], in assay [2], in [3] and in [4]. In [5], the max response was -1.23% (inactive) and 22.3% (inactive).

With `NCC(O)c1ccc(O)cc1` (configuration not stated), the molecule was classed as inactive in assay [1], in [2], in assay [3] and in assay [4]. The Potency result in assay [6], in [7] and in [9] was “inactive” in each case. The max response in [5] was 3.16% (inactive) and 11.7% (inactive); in assay [8] it was 1.63% (inactive).

Turning to `CC(CCc1ccccc1)NC(C)C(O)c1ccc(O)cc1` (configuration not stated), the molecule was classed as inactive in assay [1], in assay [2], in assay [3] and in assay [4]. Besides, the max response in assay [5] is 2.74% (inactive) and 19.3% (inactive).

With `c1ccc2c(c1)OCC(C1=NCCN1)O2` (configuration not stated), the molecule was classed as inactive in [1], in assay [2], in [3] and in assay [4]. Further, the Potency in [5] is 6.31 µM (active) and 3.55 µM (active).

On to `COC[C@H]1OC(=O)c2coc3c2[C@@]1(C)C1=C(C3=O)C2CCC(=O)[C@@]2(C)C[C@H]1OC(C)=O` (some centres not stated), for which the molecule was classed as inactive in [1], in [2], in assay [3] and in assay [4]. Besides, the max response in [5] was 9.51% (inactive). In assay [10], this molecule yielded a remaining parasite growth % (stronger effect = lower value) of 74.1%.

Take `CC[C@@H](CO)NC(=O)[C@@H]1C=C2c3cccc4[nH]cc(c34)C[C@H]2N(C)C1`: the outcome in assay [1], in [2], in assay [3] and in assay [4] was inactive.

As to `CC(=O)[C@H]1CC[C@H]2[C@@H]3CC[C@H]4C[C@](C)(O)CC[C@]4(C)[C@H]3CC[C@]12C`, the molecule was classed as inactive in [1], in assay [2], in assay [3] and in [4]. In addition, the max response in assay [5] was -7.05% (inactive) and 9.26% (inactive).

Consider `C#CCOC(C(=O)OCCN(C)C)(c1ccccc1)c1ccccc1`, for which the max response in assay [5] was -0.509% (inactive).

For `C=CCN1CC[C@]23c4c5ccc(O)c4O[C@H]2C(=O)CC[C@@]3(O)[C@H]1C5`, the max response in assay [5] was 6.99% (inactive) and 10.2% (inactive).

Turning to `CN1CCN(C(=O)O[C@H]2c3nccnc3C(=O)N2c2ccc(Cl)cn2)CC1`, the max response in assay [5] was -4.73% (inactive).

Take `O=C(O)c1ccc2[nH]cc(CCCCN3CC=C(c4ccccc4)CC3)c2c1`: the max response in assay [5] was -6.11% (inactive).

In the case of `Cc1cc2c(C(C)C)c(O)c(O)c(C=O)c2c(O)c1-c1c(C)cc2c(C(C)C)c(O)c(O)c(C=O)c2c1O`, in assay [6], the Potency entry is “inactive”. Moreover, in assay [5], the max response was 0.673% (inactive).

`O=c1c(O)c(-c2ccc(O)c(O)c2)oc2cc(O)cc(O)c12`: in [5], the max response is 43.6% (inactive) and 2.58% (inactive) and 14.8% (inactive).

Consider `C[C@]12CC[C@H]3[C@@H](CCC4=CC(=O)CC[C@@H]43)[C@@H]1CC[C@@H]2OC(=O)CCc1ccccc1`, for which the max response in assay [5] was 0.188% (inactive).

On to `CC(C)(C)CC(C)(C)c1ccc(O)cc1`, for which the Potency result in [6] and in [9] was “inactive” in each case. Moreover, the max response was -7.21% (inactive) and 8.2% (inactive) in assay [5]; -15.6% (inactive) in assay [8].

Take `N[C@@H](Cc1ccc(N(CCCl)CCCl)cc1)C(=O)O`: the Potency in assay [7] is 21.1 µM (active); in assay [8] it was 50.1 µM (active). In assay [5], the max response was 7.49% (inactive). Further, in assay [9], the Potency entry was “inactive”.

Turning to `O=c1oc2ccccc2c(O)c1C(CC(O)c1ccc(-c2ccc(Br)cc2)cc1)c1ccccc1` (configuration not stated), in assay [6], the Potency result is “inactive”. Further, the max response in assay [5] is -15.4% (inactive); in [8], -5.59% (inactive). Moreover, the Potency in assay [9] is 31.6 µM (active).

Take `CC[N+]1(C)CCCC(OC(=O)C(O)(c2ccccc2)c2ccccc2)C1` (configuration not stated): the max response in assay [5] was -8.23% (inactive).

For the molecule `C[C@H]1O[C@@H](O[C@H]2[C@@H](O)C[C@H](O[C@H]3[C@@H](O)C[C@H](O[C@H]4CC[C@@]5(C)[C@H](CC[C@@H]6[C@@H]5CC[C@]5(C)[C@@H](C7=CC(=O)OC7)CC[C@]65O)C4)O[C@@H]3C)O[C@@H]2C)C[C@H](O)[C@@H]1O`, the Potency result in assay [6] was “inactive”. Further, the max response in [5] was -3.93% (inactive). The Potency in assay [8] was 0.0562 µM (active).
